# Screens (PubChem)
# NS1 function inh: influenza NS1 inhibition; Potency, µM (titrated, usually from 46.1 µM), without a hit: at the highest dose activity, positive = more growth; 270,000 tested, 0.4% active; note: actives are rising curves; nearly all actives have a fitted effect of over 50% in size
#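 In this qHTS, NS1 from influenza A is expressed in budding yeast, where it slows growth. Cells are switched from glucose to 2% galactose medium (pH 6.0, -URA), treated with compound, and growth recovery is read at OD600.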
# Pf growth 48h: P. falciparum growth inhibition at 48 hours (one generation). P. falciparum luciferase growth in erythrocytes, 48 h. Potency, µM (doses to about 28.7 µM), for inactives: at the top dose activity change, negative = inhibition, usual class: inhibitors. 310,000 tested, 5.9% active. AID 504832; active = well fitted inhibition curve with a large enough effect; inconclusive = small, poorly fitted or top-dose-only effect, or another doubt; inactive = no such curve, though single readings can be large or run the other way; note: % is set by controls: 0 for no effect and ±100 for the full control effect
#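 Compounds are pin-transferred into medium, infected erythrocytes (2% hematocrit, 0.1% parasitemia final) are added, and plates sit one parasite generation at 37 C in 5% CO2. Detection reagent is then added and luminescence measured.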
# RE007 growth inh: less growth of the S. pombe RE007 Vpr strain | S. pombe RE007 Vpr strain, BacTiter-Glo ATP luminescence, 24 h | Potency, µM (doses to about 92.2 µM), inactives show at the top dose activity change, negative = less growth, most hits filed as inhibitors | 360,000 tested, 0.21% active | AID 651644; active = well fitted falling curve with a large enough effect; inconclusive = small, poorly fitted or top-dose-only effect; inactive = no such curve, though single readings can be large or run the other way; note: % is set by controls: 0 for no effect and ±100 for the full control effect; nearly all actives have a fitted effect of over 50% in size
#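 Fission yeast RE007 carrying one integrated HIV-1 vpr copy, seeded at OD 0.01 in PMG+AL medium with 23 nL pinned compound. Grown 24 h at 30 degrees; viability read by BacTiter-Glo luminescence after 5 min.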
# SARS PLpro yeast: SARS-CoV PLP inhibition in yeast; S. cerevisiae expressing SARS-CoV PLpro, growth rescue; Potency, µM (doses to about 32.9 µM), without a hit: at the top dose activity, positive = growth rescue, most hits filed as activators; 330,000 tested, 0.19% active; AID 485353; note: 0% is about no effect; nearly all actives have a fitted effect of over 55% in size
# Pf growth 96h: P. falciparum growth inhibition at 96 hour, primary screen for plastid delayed-death inhibitors | P. falciparum luciferase reporter growth, 96 h | Potency, µM (doses to about 28.7 µM), without a hit: at the top dose activity change, negative = inhibition, hits mostly inhibitors | 320,000 tested, 6.9% active | AID 504834; active = well fitted inhibition curve with a large enough effect; inconclusive = small, poorly fitted or top-dose-only effect, or another doubt; inactive = no such curve, though single readings can be large or run the other way; note: % is set by controls: 0 for no effect and ±100 for the full control effect
#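 Compounds incubated with erythrocytes infected by luciferase-expressing P. falciparum (2% hematocrit, 0.05% parasitemia final) for 96 hours, 37 C in 5% CO2. Growth inhibition scored as decreased luciferase luminescence.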
# * marks the source's active call; other numbers are inactive results; i = inactive; u = inconclusive; x = no result shown; [ ] = remark or other dose. Rows were chosen to be rich in hits. Some 9.5% of all compounds tested hit in one or more screens of this group. Unless noted, calls come from the whole dose curve. Potency is the fitted concentration of half-maximal effect.
SMILES,NS1 function inh,Pf growth 48h,RE007 growth inh,SARS PLpro yeast,Pf growth 96h
COc1cc(C2Nc3ccc4ncccc4c3C3=C2C(=O)CCC3)cc(OC)c1OC (stereo not drawn),-2%,u,-13%,1%,1%
Cc1c(C(=O)N2CCCCC2)c(S(=O)(=O)NCc2ccc(N(C)C)cc2)c(C)n1C,-17%,-5%,9%,-14%,0.83µM*
c1ccc(C[n+]2ccc3ccccc3c2)cc1,x,x,-25%,x,x
COc1ccc(NC(=O)c2cccc(N3C(=O)C4C5C=CC(C5)C4C3=O)c2)cc1 (stereo not drawn),3%,-6%,-3%,25%,17%
CCOC(=O)c1cc(-c2ccccc2)sc1NC(=O)CN1C(=O)c2ccccc2C1=O,x,x,-12%,x,x
O=C(c1sc2ccccc2c1Cl)N1CCC2(CC1)OCCO2,-3%,26%,0%,-10%,-3%
Cc1ccc2nc(Cl)c3nnnn3c2c1,x,-10%,25µM*,-25%,14%
O=C(NN1CC(C(=O)OCc2ccc(Cl)cc2Cl)CC1=O)c1ccccc1 (stereo not drawn),-56%,8%,-1%,1%,u
CC1CN(c2ccc([N+](=O)[O-])cc2Cl)CCN1S(C)(=O)=O (stereo not drawn),-8%,3.3µM*,-3%,-1%,61%
CCOC(=O)[C@]12Cc3cc(Cl)ccc3[C@H]1N(C1CCCCC1)C(=O)c1cc(OC)ccc12,x,x,63µM*,x,x
COCCNC(=O)c1c[nH]c2ccc(S(=O)(=O)N(C)c3ccc(C)c(C)c3)cc2c1=O,-2%,x,-12%,1%,u
Cc1ccc(C)c(CC(=O)N2CCCC(c3cc(C(=O)NCc4ccccc4)no3)C2)c1 (stereo not drawn),x,x,0%[18.4 µM],x,x
CCOC(=O)[C@H]1[C@H]2COc3ccc(Br)cc3[C@@H]2N2C(=O)c3ccc(Cl)cc3NC(=O)[C@@]12C,x,9.3µM*,-6%,-2%,u
Cc1ccc(O)c(NC(=O)c2cc([N+](=O)[O-])ccc2Cl)c1,-2%,9.3µM*,-18%,-1%,30%
CC(C)OCCCN1CC(=O)N2C(c3ccccc3)c3[nH]c4ccccc4c3C[C@H]2C1=O (stereo partly drawn),-8%,9.3µM*,4%,-3%,u
COc1cccc([C@@H]2Oc3ccc(Br)cc3C(=O)[C@H]2OC(=O)NC2CCCC2)c1,7%,-6%,1%,5%,-27%
O=[N+]([O-])c1ccc(-c2ccc(/C=N/Nc3nc(NCc4ccccc4)nc(N4CCOCC4)n3)o2)cc1,2%,1.5µM*,0%,-1%,u
COc1cccc(C(=O)N2CCCC(c3nc(-c4cccs4)no3)C2)c1 (stereo not drawn),u,12%,-1%,3%,9.3µM*
CCN(Cc1ccccc1)c1ccc(/C=N/N=C(N)N)cc1,5%,1.5µM*,74%,3%,1.7µM*
Cc1ccc(NC(=S)/N=C(\N)Nc2nc(C)c3cc(C)c(C)cc3n2)cc1C,-1%,u,11%,0%,10µM*
O=S1(=O)N=C(c2ccccc2)C=C(c2ccccc2)N1,x,x,2%,12%,x
Cc1ccc(-n2c3c(c(=O)[nH]c2=O)C(NS(=O)(=O)c2ccc(C)cc2)(C(F)(F)F)C(=O)N3)cc1 (stereo not drawn),-4%,u,0%,-3%,245%
Cc1ccc(NC(=O)C2CCN(C(=O)N3CCOc4ccccc43)CC2)cc1,-6%,u,7%,5%,13µM*
C[n+]1ccc(/C=C/c2c[nH]c3ccc(F)cc23)cc1,2%,0.37µM*,u,2%,u
O=C(O)C(Oc1nc(=S)[nH]c(=S)[nH]1)(c1ccc(Cl)cc1)c1ccc(Cl)cc1,-3%,x,x,x,x
COc1ccc(-c2ccc(N(C)C)cc2)cc1[C@H]1[C@@H]2C=CCC[C@@]2(C)C(=O)N1Cc1ccccc1,u,9.3µM*,u,-4%,9.3µM*
CCOC(=O)c1nnn(CC(=O)N2N=C(c3cccc4ccccc34)CC2c2ccccc2)c1C(=O)OCC (stereo not drawn),8%,9.3µM*,-1%,5%,u
CC1(C)NC(=O)N(CCOCCOc2ccccc2)C1=O,7%,x,-12%,1%,20%
